Hit rate of the full screen: of about 1,200 compounds, about 20 (2%) were called active. Another 23% or so got no clear call; they are omitted. Calls follow the shape of the dose curve; as a rule, active = well fitted inhibition curve with a large enough effect; inconclusive = small, poorly fitted or top-dose-only effect; inactive = no such curve, though single readings can be large or run the other way. Shown is part of a subset that was picked to be rich in actives. Entries that show only a call come without a potency.
The compounds below were run against Transcriptional regulator ERG (Homo sapiens) (UniProt P11308) (assay: qHTS for Small Molecule Inhibitors of the ERG Ets/DNA interaction: HTRF assay against cherry picks). Conditions: His-ERG Ets domain with biotin-DNA; series mostly up to 154 µM.
Transcriptional regulator ERG (Homo sapiens), sequence (P11308 whole entry, looked up, the tested form may be a part): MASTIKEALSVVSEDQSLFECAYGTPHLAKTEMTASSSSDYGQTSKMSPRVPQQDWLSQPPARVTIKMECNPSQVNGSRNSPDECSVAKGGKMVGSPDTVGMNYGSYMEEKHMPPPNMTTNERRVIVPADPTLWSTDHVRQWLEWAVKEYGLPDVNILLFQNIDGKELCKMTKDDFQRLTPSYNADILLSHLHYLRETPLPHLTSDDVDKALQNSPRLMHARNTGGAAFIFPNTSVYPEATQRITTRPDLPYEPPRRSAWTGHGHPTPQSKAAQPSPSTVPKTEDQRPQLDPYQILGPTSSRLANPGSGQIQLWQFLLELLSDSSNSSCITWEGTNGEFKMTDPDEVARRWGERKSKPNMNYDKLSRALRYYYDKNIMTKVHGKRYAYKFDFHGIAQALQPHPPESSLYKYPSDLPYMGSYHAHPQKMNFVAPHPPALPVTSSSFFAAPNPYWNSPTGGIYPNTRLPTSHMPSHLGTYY
In short: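 Compounds were incubated 10 min at RT with ERG Ets domain and biotinylated DNA (each added as 200 nM solution) in pH 7.5 Tris/KCl/EDTA/DTT buffer. Binding was read as FRET (ex 320, em 615 and 665 nm) between anti-His donor and streptavidin acceptor.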
With `O=C(C1CC(=O)N(c2ccc(Cl)cc2)C1)N1CCCCCC1` (stereo unspecified) the Potency was “inactive”.
For `COc1ccccc1C(C)NC(=O)c1cc(S(=O)(=O)N2CCCCC2)ccc1C` (stereo unspecified), the Potency was “inactive”.
In the case of `O=C(CNC(=S)N(Cc1ccccc1)Cc1cccnc1)NC1CCCCC1`, the Potency was “inactive”.
In the case of `Cc1nccn1C[C@@H]1CCc2c(c3ccccc3n2C)C1=O`, the Potency was “inactive”.
For `CN(C)C=NC(=O)c1cc(C(=O)c2ccc(Cl)cc2)c[nH]1`, the Potency was “inactive”.
For `Cc1cc2cc(CNC(=O)C(C)Oc3ccccc3)ccc2n1C` (stereo unspecified), the Potency was “inactive”.
In the case of `CC(=O)C(c1ccccc1)C(c1ccccc1)C(C)[N+](=O)[O-]` (stereo unspecified), the Potency was “inactive”.
For `CCN(C(=O)CSc1nc2cc(C(=O)O)ccc2c(=O)n1Cc1ccccc1)c1ccccc1`, the Potency was “inactive”.
`O=C(COC(=O)c1cccc(-n2cnnn2)c1)c1ccccc1` was tested, and the Potency was “inactive”.
In the case of `Cc1ccc(C(=O)N2CCCCC2C(=O)O)cc1S(=O)(=O)N1CCCCC1` (stereo unspecified), the Potency was “inactive”.
In the case of `Cc1cccc(C(=O)N[C@H](C(=O)Nc2ccc(C)c(S(=O)(=O)N(C)C)c2)C(C)C)c1`, the Potency was “inactive”.
With `COc1ccc(-c2cccc(NS(=O)(=O)c3cc([N+](=O)[O-])ccc3C)c2)nn1` the Potency was “inactive”.
In the case of `Nc1ccccc1S(N)(=O)=O`, the Potency was “inactive”.
In the case of `O=c1oc2ccccc2cc1-c1cn2cc(Cc3ccc(F)cc3)sc2n1`, the Potency was “inactive”.
With `CCN(C(=O)COC(=O)c1ccc(=O)n(Cc2ccccc2)n1)C1CCS(=O)(=O)C1` (stereo unspecified) the Potency was “inactive”.
For `Nc1ccc2[nH]ncc2c1`, the Potency was “inactive”.
`COc1cc(NCCCC(C)N)c2ncccc2c1` (stereo unspecified) was tested, and the Potency was 44.7 µM (active).
For `CN(C(=O)COC(=O)c1ccc(F)c(S(=O)(=O)N2CCOCC2)c1)C1CCS(=O)(=O)C1` (stereo unspecified), the Potency was “inactive”.
For `Cc1nn(C2CCS(=O)(=O)C2)c(Cl)c1/C=C/C(=O)OCC(=O)c1c[nH]c2ccccc12` (stereo unspecified), the Potency was “inactive”.
For `COc1ccc(-n2c(=O)c3c4c(sc3n(Cc3ccc(C(C)(C)C)cc3)c2=O)CCC4)c(OC)c1`, the Potency was “inactive”.
`CCc1nn2c(=O)cc(CSCC(=O)Nc3ccccc3F)nc2s1` was tested, and the Potency was “inactive”.
For `COc1ccc(S(=O)(=O)NNC(=S)NCCc2ccccc2)c(OC)c1`, the Potency was “inactive”.
For `COc1ccc(OC)c(NC(=O)Cn2cnc3sc(C)c(S(=O)(=O)N4CCN(c5ccccc5OC)CC4)c3c2=O)c1`, the Potency was “inactive”.
With `CCOC(=O)CC1C(=O)NCCN1C(=O)c1c(F)cccc1F` (stereo unspecified) the Potency was “inactive”.
With `S=C(NCc1ccco1)N1CCN(c2ccccn2)CC1` the Potency was “inactive”.
With `CC(=O)c1ccc(OCc2ccc(Oc3c(Cl)cccc3[N+](=O)[O-])cc2)cc1` the Potency was “inactive”.
For `Cc1cc2[nH]c3c(c[n+](C)c4ccccc34)c2cc1C`, the Potency was 3.55 µM (active).
In the case of `COc1ccccc1NS(=O)(=O)c1ccc(C)c(NC(=O)c2c(C)noc2C)c1`, the Potency was “inactive”.
`O=C(Nc1cc(-c2nc3cc(Cl)ccc3o2)ccc1Cl)c1cccs1` was tested, and the Potency was “inactive”.
With `O=S(=O)(c1ccccc1)c1cnc(-c2cccnc2)nc1-c1ccccc1` the Potency was “inactive”.
With `O=C(/C=C/c1ccc([N+](=O)[O-])cc1)NCc1ccco1` the Potency was 28.2 µM (active).
`Cc1cc(NC(=O)CCC(=O)N(CC(=O)NC2CCCC2)c2ccc(C)c(F)c2)no1` was tested, and the Potency was “inactive”.
`CCn1cc(S(=O)(=O)Nc2ccc(Cl)cc2F)cn1` was tested, and the Potency was “inactive”.
With `COC(=O)[C@H](Cc1ccccc1)NC(=O)C1(OC(C)=O)CC(OC(C)=O)C(OC(C)=O)C(OC(C)=O)C1` (stereo partly specified) the Potency was “inactive”.
With `O=C(NCc1ccc(F)cc1F)c1cc(COc2c(F)cccc2F)on1` the Potency was “inactive”.
For `CCN(CC)c1ccc([N+](=O)[O-])cc1C(=O)O`, the Potency was “inactive”.
With `CNC(=O)C(=O)NCCN1CCN(C(=O)c2ccc([N+](=O)[O-])cc2)CC1` the Potency was “inactive”.
`COc1cc(CO)ccc1OCC(=O)Nc1cccc2ccccc12` was tested, and the Potency was “inactive”.
In the case of `CC(=O)NNc1cc(N2CCOCC2)nc(N2CCOCC2)n1`, the Potency was “inactive”.
With `CCC(Oc1ccccc1F)C(=O)NCCCn1ccnc1` (stereo unspecified) the Potency was “inactive”.
For `CS(=O)(=O)N(CC(=O)Nc1ccccc1)c1cccc(Cl)c1Cl`, the Potency was “inactive”.
For `Cc1cccc(-n2c(-c3ccccc3)c[nH]c2=S)c1C`, the Potency was “inactive”.
For `COc1cc(SC)ccc1C(=O)NC(C)C`, the Potency was “inactive”.
For `CSc1nc2c(c(=O)[nH]1)C(c1cccc(Br)c1)CC(=O)N2` (stereo unspecified), the Potency was “inactive”.
With `Cc1ccc(NS(=O)(=O)c2ccc(NC(=O)c3ccccc3C(=O)O)cc2)cc1C` the Potency was “inactive”.
For `CCOc1ccc(NC(=O)CN(C)C(=O)c2ccccc2CCc2ccccc2)cc1OCC`, the Potency was “inactive”.
`CC(=O)Nc1ccc(S(=O)(=O)N2CCCC(C(=O)N3CCN(c4ccccc4)CC3)C2)cc1` (stereo unspecified) was tested, and the Potency was “inactive”.
In the case of `CCOc1cc(NC(=S)NCC(C)C)c(OCC)cc1NC(=O)c1ccco1`, the Potency was “inactive”.
`CCc1cccc(C)c1NC(=O)CSc1nc(C)c(C)o1` was tested, and the Potency was “inactive”.
For `Cc1ccc(N(CCCCN2C(=O)c3ccccc3C2=O)C(=O)c2ccc(Cl)s2)cc1`, the Potency was “inactive”.
For `CNCCCOc1cc(C)cc(C)c1C`, the Potency was “inactive”.
With `CCn1nc(C)cc1C(=O)N1CCCC(N2CCN(Cc3ccc4c(c3)OCO4)CC2)C1` (stereo unspecified) the Potency was “inactive”.
In the case of `CSc1ccccc1NC(=O)CN(C)C(=O)/C=C/c1ccccc1`, the Potency was “inactive”.
For `Cc1ccc2oc(-c3ccc(NC(=O)CC(C)C)cc3)nc2c1`, the Potency was “inactive”.
In the case of `Cc1cccc(NC(=O)c2ccccc2NC(=O)c2ccco2)c1`, the Potency was “inactive”.
With `O=C(NCCCc1ccccc1)C(=O)NCC1OCCN1S(=O)(=O)c1ccccc1` (stereo unspecified) the Potency was “inactive”.
For `N#Cc1c(SCc2c(Cl)cccc2Cl)nc(N)[nH]c1=S`, the Potency was “inactive”.
For `COc1cccc2c1C(=N)c1c(O)c3c(c(O)c1C2=O)CC(O)(C(C)=O)CC3OC1CC(N)C(O)C(C)O1` (stereo unspecified), the Potency was 3.98 µM (active).
For `O=C1CCN(S(=O)(=O)c2ccc(Br)cc2)CCN1`, the Potency was “inactive”.
For `COC(=O)Nc1ccc(S(=O)(=O)NNC(=O)c2c(O)c3ccccc3n(C)c2=O)cc1`, the Potency was “inactive”.
`Cc1sc2nc(CSC(C)C(=O)Nc3ccc(C(N)=O)cc3)[nH]c(=O)c2c1C` (stereo unspecified) was tested, and the Potency was “inactive”.
With `COc1ccc(C(=O)NCc2ccc(OCCN(C)C)cc2)cc1OC` the Potency was “inactive”.
In the case of `Cc1noc(C)c1S(=O)(=O)N(CC(=O)NCc1ccc(F)cc1)c1ccc(C(C)C)cc1`, the Potency was “inactive”.
In the case of `COc1ccc(-c2n(CC(=O)OC3CC(C)CCC3C(C)C)c3ccccc3[n+]2C)cc1` (stereo unspecified), the Potency was “inactive”.
With `CN(C)CCN1C(=O)c2cccc3cc([N+](=O)[O-])cc(c23)C1=O` the Potency was 7.94 µM (active).
With `CC(=O)Nc1ccc(S(=O)(=O)Nc2nc3ccccc3nc2Nc2ccc(O)c(C(=O)O)c2)cc1` the Potency was “inactive”.
In the case of `O=C(CSC1=NCCS1)NC(NC(=O)CSC1=NCCS1)c1ccccc1`, the Potency was “inactive”.
With `CCC1COC(c2cccn2Cc2ccc(Cl)cc2)=N1` (stereo unspecified) the Potency was “inactive”.
With `COc1ccc(N(CCC(=O)Nc2ccccc2F)S(=O)(=O)c2ccc(C)cc2C)cc1` the Potency was “inactive”.
In the case of `Cc1cccc(/C=N/NC(=O)NC23CC4CC(CC(C4)C2)C3)n1`, the Potency was “inactive”.
`O=C(OCC(=O)c1ccc(Cl)s1)c1cncc(Br)c1` was tested, and the Potency was “inactive”.
`Nc1c2ccccc2nc2ccccc12` was tested, and the Potency was 11.2 µM (active).
For `COc1ccc(OC)c2c1C(=O)c1ccccc1C2=O`, the Potency was 35.5 µM (active).
`CCOc1ccccc1N1CCN(C(=O)c2cc(S(=O)(=O)N(C)C)ccc2N2CCCC2)CC1` was tested, and the Potency was “inactive”.
With `CCOc1ccccc1NC(=O)COc1ccc2ccc(=O)oc2c1` the Potency was “inactive”.
With `C=CCn1c2ccccc2c2nnc(SCC(=O)NC(C(=O)OC)C(C)C)nc21` (stereo unspecified) the Potency was “inactive”.
`O=C(C1CCN(CCc2ccccc2)CC1)N1CCOCC1` was tested, and the Potency was “inactive”.
With `Cc1cc(C)nc(N2CCN(c3nnnn3-c3ccccc3)CC2)n1` the Potency was “inactive”.
In the case of `CC(Oc1ccc(F)cc1)C(=O)Nc1ccc(S(=O)(=O)NC2=NCCCCC2)cc1` (stereo unspecified), the Potency was “inactive”.
In the case of `COC(=O)Cc1ccc(NC(=S)NC(C)(C)C)cc1`, the Potency was “inactive”.
`Cc1cc(C(=O)COC(=O)C23CC4CC(CC(O)(C4)C2)C3)c(C)n1C` was tested, and the Potency was “inactive”.
In the case of `CCOCCn1c(CN2CCCCC2)nc2c1c(=O)n(C)c(=O)n2C`, the Potency was “inactive”.
`CCc1ccc(Nc2ncnc3nc[nH]c23)cc1` was tested, and the Potency was “inactive”.
In the case of `Cc1ccccc1C(=O)N/N=C1/SCC(=O)N1Cc1ccccc1`, the Potency was “inactive”.
In the case of `CCOC(=O)C(CC)Sc1ccc2nnc(-c3cccnc3)n2n1` (stereo unspecified), the Potency was “inactive”.
In the case of `Cc1cccc(C(=O)NCCNc2nc3cc(C)c(C)cc3cc2C)c1`, the Potency was “inactive”.
For `Cc1cccc(NC2(C(=O)O)CCCC2)c1`, the Potency was “inactive”.
With `Cc1cc(C)cc(N(C(=O)c2csnn2)C(C(=O)NC(C)(C)C)c2ccncc2)c1` (stereo unspecified) the Potency was “inactive”.
For `CCCC(NC(=O)C(C)Sc1nnnn1C1CC1)c1ccccc1` (stereo unspecified), the Potency was “inactive”.
In the case of `COc1ccc(OCCCC(=O)Nc2cccc(C(C)=O)c2)cc1`, the Potency was “inactive”.
With `CCc1ccc(NC(=O)/C(C#N)=C/c2cc3ccc(C)cc3nc2N2CCOCC2)cc1` the Potency was “inactive”.
For `COc1cccc(-c2nn(C)c3sc(C(=O)NCc4ccc(OC)cc4OC)cc23)c1`, the Potency was “inactive”.
In the case of `Cc1cc(C)cc(-n2ccnc2SCC(=O)Nc2ccc(C)c(Cl)c2)c1`, the Potency was “inactive”.
For `CCCCn1c(=O)[nH]c2nc3cc(N)ccc3nc2c1=O`, the Potency was 50.1 µM (active).
For `COc1ccc(NC(=O)CSc2nc(C)c3c(c2C#N)CCCC3)cc1`, the Potency was “inactive”.
`CC(=O)c1cccc(NC(=O)C(C)OC(=O)CCc2nc3ccccc3c(=O)[nH]2)c1` (stereo unspecified) was tested, and the Potency was “inactive”.
`O=C(C[C@H]1C/C=C\CC[C@@H](Cc2ccc(F)cc2)C(=O)OC[C@H]2CCCN2C1=O)N[C@H](CO)Cc1ccccc1` was tested, and the Potency was “inactive”.
`Cc1ccc(S(=O)(=O)N2CCC[C@H]2C(=O)NC2CCCCC2)cc1` was tested, and the Potency was “inactive”.
`COc1cc(CCC(=O)Nc2ccc(Br)c(C(F)(F)F)c2)cc(OC)c1OC` was tested, and the Potency was “inactive”.
In the case of `CCCCn1c(N)c(N(CC)C(=O)c2ccc(C#N)cc2)c(=O)[nH]c1=O`, the Potency was “inactive”.
In the case of `Cc1cc(N)ccc1-n1c(C)ccc1C`, the Potency was “inactive”.
For `COc1ccc(Nc2ncnc3sccc23)cc1OC`, the Potency was “inactive”.
With `CC(=O)N1CCN(c2nnc(-c3ccccc3)c3ccccc23)CC1` the Potency was “inactive”.
With `Nc1cccc2nc3ccccc3cc12` the Potency was 50.1 µM (active).
`CCCN(C(=O)c1nn(-c2ccc(C)cc2)c(=O)c2c1c1ccccc1n2C)c1ccccc1C` was tested, and the Potency was “inactive”.
In the case of `CC(C)CCNC(=O)c1ccc2c(SCC(=O)O)c3c(nc2c1)CCCC3`, the Potency was “inactive”.
With `CCn1ccc2c(OCC(=O)Nc3ccc(C(C)=O)cc3)cccc2c1=O` the Potency was “inactive”.
`Cc1ccc(NC(=O)c2cc3cc(OC(F)(F)F)ccc3[nH]2)cc1` was tested, and the Potency was “inactive”.
`COc1ccc(S(=O)(=O)N2CCCC(C(F)(F)F)C2)cc1` (stereo unspecified) was tested, and the Potency was “inactive”.
With `CC(C)CCN1CCN(C2CCN(c3ccc4c(c3)OCO4)CC2)CC1CCO` (stereo unspecified) the Potency was “inactive”.
In the case of `O=C(NCc1cccnc1)c1ccccc1-c1nc(-c2ccccc2)no1`, the Potency was “inactive”.
For `CC(=O)NC(CC(=O)Nc1nc(-c2ccccc2)c(C(C)=O)s1)c1ccccc1` (stereo unspecified), the Potency was “inactive”.
`CC1(C)CC(=O)C(C(O)c2ccccc2)C(C)(C)N1` (stereo unspecified) was tested, and the Potency was “inactive”.
`O=C1C(SCCO)=C(SCCO)C(=O)c2ccccc21` was tested, and the Potency was 50.1 µM (active).
For `COc1ccc(CNC(=O)COC(=O)CCOc2ccccc2)cc1`, the Potency was “inactive”.
For `O=C(Nc1ccc(-c2nc3ccccc3[nH]2)cc1)c1c(F)c(F)c(F)c(F)c1F`, the Potency was “inactive”.

— PubChem BioAssay AID651804 (National Center for Advancing Translational Sciences (NCATS), 2012)
Potency is read from the fitted curve at half-maximal effect.
